Laboratory results taken from PubChem BioAssay (NCI).
The panel holds about 79,000 compounds, 15% with a hit somewhere; the sample as a whole holds those more often. Unmarked numbers belong to inactive results. Activity calls are given as the source filed them. Rule as the data show it: active = growth inhibition above about 70%; inactive = the rest.

Experiments:
[1] = NCI Yeast Anticancer Drug Screen. Data for the rad50 strain (AID 155);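 also: 0% = growth of vehicle-only cultures of the same strain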; conditions: S. cerevisiae rad50 strain growth inhibition, hits give high values
Summary of the method: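 Readout: growth inhibition relative to vehicle-treated cultures. Compound exposure was carried out in a genetically defined yeast strain deficient in DNA damage repair.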

[2] = NCI Yeast Anticancer Drug Screen. Data for the mec2-1 strain (AID 157); conditions: S. cerevisiae mec2-1 strain, hits give high values
Summary of the method: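 Test agents were screened against the mec2-1 yeast strain, with defined DNA repair or cell cycle alteration. Growth was scored as inhibition against vehicle-only controls.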

[3] = NCI Yeast Anticancer Drug Screen. Data for the sgs1 mgt1 strain (AID 161);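 also: 0% = growth of cultures given vehicle only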; conditions: S. cerevisiae sgs1 mgt1 strain, hits give high values
Summary of the method: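 Test agents were incubated with a DNA-repair-mutant yeast strain. Growth was then read and compared against vehicle-treated controls.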

[4] = NCI Yeast Anticancer Drug Screen. Data for the cln2 rad14 strain (AID 165);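 also: 0% = growth equal to vehicle treated cultures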; conditions: S. cerevisiae cln2 rad14 strain, hits give high values
Summary of the method: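 Growth of compound-exposed yeast (cln2 rad14 genotype) measured and expressed as inhibition relative to vehicle.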

[5] = NCI Yeast Anticancer Drug Screen. Data for the bub3 strain (AID 167); conditions: S. cerevisiae bub3 mutant strain, hits give high values
Summary of the method: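 Readout: yeast growth inhibition, expressed relative to vehicle-only wells. The test organism is a mutant strain from a panel with lesions in DNA repair or checkpoint genes.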

[6] = NCI Yeast Anticancer Drug Screen. Data for the mlh1 rad18 strain (AID 175); conditions: S. cerevisiae mlh1 rad18 strain growth inhibition, hits give high values
Summary of the method: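 In this whole-cell yeast screen, a strain with altered DNA damage repair is challenged with compound, and its growth is measured against matched vehicle-treated controls.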

[7] = at 5.0 µM (retest, dose inferred, filed as 0.5)
[8] = at 50.0 µM (retest, dose inferred, filed as 5.0)

Compound	growth inhibition [1, 7]	growth inhibition [1, 8]	growth inhibition ([1]; at 50.0 µM)	growth inhibition [2, 7]	growth inhibition [2, 8]	growth inhibition ([2]; at 50.0 µM)	growth inhibition [3, 7]	growth inhibition [3, 8]	growth inhibition ([3]; at 50.0 µM)	growth inhibition [4, 7]	growth inhibition [4, 8]	growth inhibition ([4]; at 50.0 µM)	growth inhibition [5, 7]	growth inhibition [5, 8]	growth inhibition ([5]; at 50.0 µM)	growth inhibition [6, 7]	growth inhibition [6, 8]	growth inhibition ([6]; at 50.0 µM)
O=C1C=Cc2ccccc2/C1=C/c1nc(-c2ccccc2)oc1O	-2%	97% (active)	89.5% (active)	-15%	98% (active)	91.8% (active)	17%	97% (active)	49.5%	2%	97% (active)	86.5% (active)	0%	98% (active)	92.7% (active)	5%	97% (active)	90% (active)
c1ccc(-c2cccc(-c3ccccn3)n2)nc1	93% (active)	99% (active)	99.4% (active)	74% (active)	99% (active)	99.7% (active)	91% (active)	99% (active)	99.5% (active)	81% (active)	99% (active)	99.1% (active)	96% (active)	99% (active)	99.2% (active)	83% (active)	99% (active)	99.5% (active)
NNc1ccc(Cl)cc1Cl	79% (active)	97% (active)	98.4% (active)	54%	99% (active)	99.4% (active)	66%	98% (active)	50.6%	75% (active)	99% (active)	58.6%	85% (active)	98% (active)	98.8% (active)	77% (active)	98% (active)	48.1%
O=C(O)CCCOc1cc(-c2ccccc2F)nc2cc3c(cc12)OCO3	11%	36%	76.8% (active)	3%	31%	80.8% (active)	13%	27%	71% (active)	5%	46%	71.3% (active)	9%	47%	77.9% (active)	7%	52%	54%
CN(C)c1ccc(C(C#N)(c2ccccc2)c2ccc(N(C)C)cc2)cc1	35%	87% (active)	39.3%	14%	92% (active)	96.2% (active)	48%	93% (active)	94.2% (active)	1%	89% (active)	59.8%	80% (active)	91% (active)	97.5% (active)	16%	86% (active)	43.5%
Nc1ccc(C(=O)/C=C/c2ccccc2)cc1	6%	57%	67.8%	12%	58%	85.3% (active)	11%	75% (active)	78.1% (active)	4%	21%	8.95%	5%	81% (active)	94.5% (active)	4%	53%	96.3% (active)
O=C(OC12CC3CC(CC(C3)C1)C2)c1ccc(NCc2cc(O)ccc2O)cc1	39%	94% (active)	84.7% (active)	28%	96% (active)	88% (active)	39%	95% (active)	90.8% (active)	17%	95% (active)	87.8% (active)	28%	91% (active)	89.8% (active)	32%	94% (active)	88.5% (active)
Cc1c(O)ccc(SC#N)c1C	-7%	82% (active)	88.5% (active)	2%	74% (active)	83.8% (active)	7%	75% (active)	86.7% (active)	29%	85% (active)	84% (active)	-3%	84% (active)	87.5% (active)	-1%	87% (active)	88.5% (active)
CCc1oc2ccccc2c1C(=O)c1cc(Br)c(O)c(Br)c1	29%	99% (active)	99.2% (active)	11%	100% (active)	99.3% (active)	8%	99% (active)	99.2% (active)	8%	100% (active)	99% (active)	1%	99% (active)	99.3% (active)	18%	99% (active)	99.2% (active)
Nc1nc(N)c2cc(Sc3cccc(C(F)(F)F)c3)ccc2n1	21%	77% (active)	68.5%	18%	75% (active)	53%	15%	97% (active)	79.1% (active)	22%	26%	87.7% (active)	17%	74% (active)	23.9%	22%	93% (active)	88.8% (active)
